Screens as filed in PubChem BioAssay.
KB-3-1 cytotox = qHTS assay for MDR1-selective chemotherapeutics: Primary screen using the parental adenocarcinoma cell KB-3-1; KB-3-1 viability, CellTiter-Glo ATP luminescence, 72 h; Potency, µM (top dose mostly 46.1 µM), usual class: cytotoxic; 1.4% of 400,000 active; AID 1347075, 2019; also: nearly all actives have a fitted effect of over 60% in size
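Cytotoxicity measured as CellTiter-Glo luminescence after 72 h at 37 C. Compound titrations were pinned onto drug-naive KB-3-1 parental adenocarcinoma cells grown in DMEM with 10% FBS, and normalized data fitted to concentration-response curves.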
KB-V1 cytotox = qHTS assay for MDR1-selective chemotherapeutics: Primary screen using the drug-selected MDR subline cells KB-V1 | Potency, µM (highest dose often 46.1 µM), most hits filed as cytotoxic | 3.4% of 400,000 active | KB-V1 MDR cells viability, CellTiter-Glo, 72 h; also: nearly all actives have a fitted effect of over 60% in size
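qHTS viability screen in drug-selected KB-V1 MDR cells: 72 h compound treatment at 37 degrees C, ATP luminescence end point.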
MCF10A rereplic = A quantitative high throughput screen for small molecules that induce DNA re-replication in MCF 10a normal breast cells | MCF 10A DNA re-replication, Hoechst nuclear intensity, 48 h | Potency, µM (top dose mostly 46.1 µM), most hits filed as activators | 2.9% of 350,000 active; also: nearly all actives have a fitted effect of over 50% in size
ELG1 repair inh = qHTS screen for small molecules that inhibit ELG1-dependent DNA repair in human embryonic kidney (HEK293T) cells expressing luciferase-tagged ELG1. Potency, µM (series often up to 46.1 µM), usual class: inhibitors. 2.3% of 330,000 active. HEK293T ELG1-luciferase reporter, luminescence, 16 h; DNA damage induced by 5-fluorouridine. AID 504467, 2011; also: nearly all actives have a fitted effect of over 55% in size
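Step one: seed 2,000 cells per well. Step two: pin-transfer compound or DMSO alongside 5-fluorouridine. Step three: incubate 16 hr, 37 °C, 5% CO2. Step four: add ONE-Glo, wait 30 min, read luminescence.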
SW480 rereplic = A quantitative high throughput screen for small molecules that induce DNA re-replication in SW480 colon adenocarcinoma cells; SW480 DNA re-replication, Hoechst DNA content imaging, 48 h; Potency, µM (titrated, usually from 46.1 µM), most hits filed as activators; 1.8% of 340,000 active; also: nearly all actives have a fitted effect of over 55% in size
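DNA re-replication was detected as more nuclei of elevated Hoechst intensity after 48 hr exposure to compound (23 nL pinned per well of 250 cells).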
A number is an active result; 0 = inactive; ? = inconclusive; - = no result shown; ! = not active in a repeat. Most compounds without a hit are left out; they make up all but 8.1% or so of the library. Calls follow the shape of the dose curve; as a rule, active = well fitted curve in the direction sought with a large enough effect; inconclusive = small, poorly fitted or top-dose-only effect, or another doubt; inactive = no such curve, though single readings can be large; an effect the other way counts as inactive or inconclusive.

SMILES	KB-3-1 cytotox	KB-V1 cytotox	MCF10A rereplic	ELG1 repair inh	SW480 rereplic
CCNC(=O)NC(=O)C(C)OC(=O)c1oc2ccccc2c1CSC1CCCCC1 (stereo unspecified)	0	13µM	0	0	0
CCCCOc1ccc(C(=O)NCC(=O)NCCOc2ccccc2OC)cc1	0	0	0	0	0.92µM
CCOC(=O)c1cnc(-n2nc(C)cc2C)nc1Nc1ccc(C)cc1	0	1.03µM	0	?	0
CCCCc1ccc(-n2nnnc2SCC(=O)Nc2cc(OC)c([N+](=O)[O-])cc2C)cc1	0	0	?	0	?
COCCn1c(N)c(C(=O)c2cccc(S(=O)(=O)N3CCCCCC3)c2)c(=O)[nH]c1=O	0	?	0	0	?
Cc1cccc(N=Cc2cc3c(cc2[N+](=O)[O-])OCO3)c1	0	0	0	0	0
C/C(=N\NC(=O)c1cccnc1)c1cc(C)oc1C	0	0	0	0	20.6µM
COc1ccc(C(=O)CSc2nnc(CNc3ccc(C)cc3C)n2Cc2ccco2)cc1	?	3.66µM	0	?	0
CCc1ccccc1Nc1nn2c(=O)c3ccc(C(=O)NCc4ccc(C)cc4)cc3nc2s1	2.9µM	0	-	-	-
N=C1/C(=C\c2ccc(Br)o2)C(=O)N=C2SC(CC(=O)N3CCCCC3)=NN12	0	0	0	0	0
CC(C)NC1CCC(Nc2ccnc3cc(Cl)ccc23)CC1 (stereo unspecified)	?	0	0	-	?
C=CCn1c(N)c(C(=O)Nc2ccccc2OC)sc1=S	0	0	0	0	0
CC1CCN(C(=O)COC(=O)c2c[nH]c3ccccc23)CC1	0	0	0	?	0
COC1=C(Br)C(=O)c2ncccc2C1=O	?	?	5.2µM	-	2.9µM
CCCc1nc2ccccc2c(C(=O)OCC(=O)NC2CC2)c1CC	?	?	0	?	0
COc1ccc(C2CC(=O)c3cnc(N4CCN(Cc5ccccc5)CC4)nc3C2)cc1 (stereo unspecified)	0	0	0	?	0
Cn1c(-c2ccccc2)cnc1SCC(=O)N1CCCc2ccccc21	0	5.8µM	0	0	0
COc1ccc(CN2CCN(C(=O)c3ccc(S(=O)(=O)N4CCCCCC4)cc3)CC2)cc1	8.2µM	2.3µM	?	10µM	0
O=C(Nc1ccccc1Cl)C1CCCN(S(=O)(=O)c2cccc3cccnc23)C1 (stereo unspecified)	0	0	?	0	0
CCc1cccc(NC(=O)Cn2c(=O)n(Cc3ccccc3)c(=O)c3c(C)c(C(=O)N(C)C)sc32)c1	0	0	-	-	-
Cc1ccccc1Nc1c(-c2cccs2)nc2cccc(C)n12	0	0	-	-	-
COc1ccc(Cl)cc1NC(=O)CCN1C(=O)C2C3C=CC(C4CC34)C2C1=O (stereo unspecified)	0	?	0	0	0
COc1ccc(CCN2C(=O)NC(NC(=O)CCc3ccccc3)(C(F)(F)F)C2=O)cc1OC (stereo unspecified)	0	21µM	0	0	0
Cc1cc(C(=O)CSc2n[nH]c(N)n2)c(C)n1-c1ccccc1	0	0	?	?	0
S=C(NNc1ccnc2cc(Cl)ccc12)Nc1ccc(Cl)cc1Cl	?	?	?	20.6µM	0
CCOC(=O)c1c2c(n(C)c1C)C(=O)C(=O)c1ccc(Br)cc1-2	3.66µM	3.26µM	2.06µM	-	2.59µM
Cc1ccc(Cn2nnnc2CN2CCC(NC(=O)c3ccc(Br)cc3)CC2)cc1	0	18µM	0	21µM	0
CCN1CCN(C(c2ccc(F)cc2)c2nnnn2Cc2cccs2)CC1 (stereo unspecified)	0	0	23µM	0	?
C=CCn1cc(C(=O)NCCCOCC)c(=O)c2cc(S(=O)(=O)N(CC)CC)ccc21	0	2.91µM	0	18.4µM	0
